VDR inh – Inhibitors of the vitamin D receptor (VDR): qHTS. Vitamin D3 receptor (Homo sapiens), P11473. Potency, µM, actives largely listed as inhibitors. actives 0.93% (n = 400,000). VDR-SRC2-3 peptide fluorescence polarization, 2 h
Target sequence (P11473 whole entry, looked up): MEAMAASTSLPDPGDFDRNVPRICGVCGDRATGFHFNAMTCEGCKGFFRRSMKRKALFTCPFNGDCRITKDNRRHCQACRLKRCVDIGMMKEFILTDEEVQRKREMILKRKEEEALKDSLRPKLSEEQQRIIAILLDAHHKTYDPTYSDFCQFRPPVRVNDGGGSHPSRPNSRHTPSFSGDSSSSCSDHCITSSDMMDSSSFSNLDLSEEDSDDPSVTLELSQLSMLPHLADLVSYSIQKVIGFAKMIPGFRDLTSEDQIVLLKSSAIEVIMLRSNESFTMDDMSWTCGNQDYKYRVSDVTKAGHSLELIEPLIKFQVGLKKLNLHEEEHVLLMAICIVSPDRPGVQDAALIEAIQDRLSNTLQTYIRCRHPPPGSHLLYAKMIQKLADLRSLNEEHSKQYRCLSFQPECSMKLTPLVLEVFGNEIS
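Inhibition of the VDR/SRC2-3 peptide interaction is quantified by fluorescence polarization. Compounds (23 nl, pintool) incubate with the reagents for 2 hours at ambient room temperature.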
JMJD2A Tudor – qHTS Assay for Inhibitors of JMJD2A-Tudor Domain; Lysine-specific demethylase 4A (Homo sapiens), O75164; AlphaScreen JMJD2A-Tudor / H3K4me3 peptide binding; Potency, µM (doses to about 114 µM), hits mostly inhibitors; actives 4.4% (n = 390,000); AID 504339, 2011; also: nearly all actives have a fitted effect of over 50% in size
HP1b chromo inh – HTS for Inhibitors of HP1-beta Chromodomain Interactions with Methylated Histone Tails. Chromobox protein homolog 1 (Homo sapiens), P83916. AlphaScreen HP1-beta / biotin-H3K9me3 peptide binding. Potency, µM (highest dose often 114 µM), actives largely listed as inhibitors. actives 0.56% (n = 390,000). AID 540317, 2011; also: nearly all actives have a fitted effect of over 70% in size
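HP1-beta protein (50 nM final) preincubated 30 min at room temperature with biotinylated H3(1-18)K9me3 peptide (50 nM) in PBS pH 7.4, 0.01% Tween-20, then compound added for 30 min. AlphaScreen streptavidin donor/nickel chelate acceptor beads (10 ug/mL final), 30 min dark, luminescence read.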
BAZ2B block – qHTS Assay for Inhibitors of BAZ2B; Bromodomain adjacent to zinc finger domain protein 2B (Homo sapiens), Q9UIF8; AlphaScreen BAZ2B-H3K14Ac peptide displacement; Potency, µM (titrated, usually from 114 µM), usual class: inhibitors; actives 4.4% (n = 360,000); AID 504333, 2011; also: nearly all actives have a fitted effect of over 60% in size
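Inhibition is scored as reduced AlphaScreen emission. The BAZ2B/b-H3(5-23)K14Ac complex (50 nM each) in PBS pH 7.4, 0.01% Tween-20 meets compound (up to 110 uM) for 30 min at RT before bead addition.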
PLK1 PBD inh – qHTS for Inhibitors of PLK1-PDB (polo-like kinase 1 - polo-box domain): Primary Screen; Potency, µM, most hits filed as inhibitors; Plk1 PBD binding of FITC phosphopeptide, fluorescence polarization; Serine/threonine-protein kinase PLK1 (Homo sapiens), P53350; actives 2.8% (n = 360,000); also: series mostly up to about 57 µM; nearly all actives have a fitted effect of over 65% in size
G9a block – qHTS Assay for Inhibitors of Histone Lysine Methyltransferase G9a | Histone-lysine N-methyltransferase EHMT2 (Homo sapiens), Q96KQ7 | G9a H3K9 monomethylation, AlphaScreen, 2 h | Potency, µM (highest dose often 102 µM), usual class: inhibitors | actives 8.8% (n = 350,000) | AID 504332, 2011; also: nearly all actives have a fitted effect of over 75% in size
Target sequence (Q96KQ7 913-1193 limits assumed): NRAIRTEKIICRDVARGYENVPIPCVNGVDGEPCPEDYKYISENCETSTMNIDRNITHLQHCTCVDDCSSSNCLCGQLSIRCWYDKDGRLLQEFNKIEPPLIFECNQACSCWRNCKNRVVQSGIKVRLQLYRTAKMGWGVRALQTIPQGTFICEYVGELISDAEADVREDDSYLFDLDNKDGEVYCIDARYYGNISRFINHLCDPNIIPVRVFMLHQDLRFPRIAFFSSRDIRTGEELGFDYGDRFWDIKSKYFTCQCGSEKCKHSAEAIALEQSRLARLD
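G9a (20 nM) was preincubated 15 min with compound, then reacted 2 h at room temperature with 500 nM biotin-H3K9 peptide and 20 µM SAM. Monomethyl-H3K9 detected by AlphaScreen using anti-H3K9me1 antibody.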
Large screens that a line does not name were inactive; ! = a repeat was not active. Most compounds without a hit are left out; they make up all but 11% or so of the library. Calls follow the shape of the dose curve; as a rule, active = well fitted curve in the direction sought with a large enough effect; inconclusive = small, poorly fitted or top-dose-only effect, or another doubt; inactive = no such curve, though single readings can be large; an effect the other way counts as inactive or inconclusive.

COC(=O)[C@]12CCCCC=C1N(Cc1ccc3c(c1)OCO3)C(=O)[C@H](CC(=O)NCc1ccc(OC)c(OC)c1)C2	none (no result: VDR inh, JMJD2A Tudor, HP1b chromo inh, BAZ2B block, G9a block)
CCOc1ccccc1OCC(=O)Nc1cc2c(cc1C(=O)O)OCCCO2	G9a block 25µM
CSCC[C@H](NC(=O)N1CCn2c1nc1ccccc12)C(=O)NCc1ccco1	JMJD2A Tudor 44.7µM, HP1b chromo inh inconclusive, BAZ2B block inconclusive, PLK1 PBD inh 26.7µM, G9a block 79.4µM
CCOc1ccc(CN(C)CC(=O)Nc2cccc(S(=O)(=O)N(C)c3ccccc3)c2)cc1	JMJD2A Tudor 22µM, HP1b chromo inh inconclusive, G9a block 5µM (no result: BAZ2B block)
C=C1Nc2ccccc2C(=O)N1c1ccc(C(=O)N2CCN(C(=O)c3ccco3)CC2)cc1	none (no result: BAZ2B block, PLK1 PBD inh, G9a block)
COc1ccc(C2C(=O)N(C3CCCCC3)CC(=O)N2Cc2ccco2)cc1 (stereo unspecified)	G9a block 25µM
CCCCC/C=C\C/C=C\CCCCCCCCCC(=O)NC(C)C(=O)O (stereo unspecified)	none (no result: JMJD2A Tudor, HP1b chromo inh, BAZ2B block, PLK1 PBD inh, G9a block)
Cn1c2ccccc2c(=O)c2ccc(C#Cc3ccc(N)cc3)cc21	G9a block 50µM
CCOC(=O)c1cc([N+](=O)[O-])cc([N+](=O)[O-])c1Sc1ncnc2nc[nH]c12	VDR inh 50µM, PLK1 PBD inh 21µM (no result: BAZ2B block, G9a block)
CC(C)(C)c1ccc(/C=N/Nc2nncn2N)cc1	VDR inh inconclusive, G9a block 40µM
COC(=O)c1c(-c2cccc(C)c2)csc1N	JMJD2A Tudor inconclusive, HP1b chromo inh inconclusive, BAZ2B block inconclusive, G9a block inconclusive
COc1ccc(NC(=O)c2c(N)no[n+]2[O-])cc1	none
O=C(Oc1ccc(N(C(=O)c2ccncc2)S(=O)(=O)c2ccc(F)cc2)cc1)c1ccncc1	VDR inh inconclusive, PLK1 PBD inh inconclusive, G9a block 45µM
CCc1ccc(S(=O)(=O)/N=C2\C=C(Nc3ccc(C(=O)O)cc3)C(=O)c3ccccc32)cc1	JMJD2A Tudor 28µM, HP1b chromo inh inconclusive, BAZ2B block 7.9µM, G9a block 8.9µM
CC(=O)NC(CC(=O)OCC(=O)c1ccc(NC(=O)CC(C)C)cc1)c1ccccc1 (stereo unspecified)	JMJD2A Tudor inconclusive, HP1b chromo inh inconclusive, BAZ2B block inconclusive
O=C(Cn1c(=O)c2cccn2c2cccnc21)NCCCN1CCN(c2ccc(F)cc2)CC1	G9a block inconclusive
CCOC(=O)c1c(C)oc2cc(Cl)c(O)c(CN(C)C)c12	JMJD2A Tudor inconclusive
O=C(O)c1cc(-c2ccc(/C=C3\NC(=O)N(c4ccc(Cl)cc4)C3=O)o2)ccc1Cl	JMJD2A Tudor 32µM, HP1b chromo inh inconclusive, BAZ2B block 45µM, PLK1 PBD inh 12µM, G9a block 10µM
COc1ccc(N2CCN(C(=O)Cc3ccc(OC)c(OC)c3)CC2)cc1	VDR inh inconclusive, JMJD2A Tudor 13µM, PLK1 PBD inh 24µM
CCOc1ccc(S(=O)(=O)N(CC)CC)cc1NS(=O)(=O)c1ccc(F)c(F)c1F	VDR inh 71µM, JMJD2A Tudor 50µM, PLK1 PBD inh 9.5µM
CN1CCC(OC(=O)COc2ccc(Br)cc2)CC1	G9a block 45µM
Cc1ccc(-c2nc3n(n2)C(c2ccccc2C)C=C(c2ccc(Cl)cc2)N3)cc1 (stereo unspecified)	JMJD2A Tudor inconclusive (no result: PLK1 PBD inh)
Cc1ccc(Cn2c(Sc3ncccn3)nc3c2c(=O)[nH]c(=O)n3C)cc1	none
COc1ccc(NC(=O)Cn2c(SCc3ccc(F)cc3)nc3cccnc32)c(OC)c1	G9a block inconclusive (no result: PLK1 PBD inh)
O=S(=O)(c1ccc(-c2ccccc2)cc1)N1CCOCC1	none
CC(=O)N1CCN(Cc2nc3cc(NC(=O)c4ccc(F)cc4)ccc3n2C)CC1	PLK1 PBD inh inconclusive
Cc1ccc(S(=O)(=O)NC(C)C(=O)Nc2ccc3c(c2)OCO3)cc1 (stereo unspecified)	G9a block 50µM
N#Cc1ccc(S(=O)(=O)N2CCC(N3CCCCC3)CC2)cc1	none
COc1ccc(OC)c(NCc2cccn2-c2nnc(N3CCC(C)CC3)s2)c1	JMJD2A Tudor inconclusive, HP1b chromo inh inconclusive, G9a block 7.9µM (no result: PLK1 PBD inh)
Cc1cc([N+](=O)[O-])nn1Cc1ccc(C(=O)N/N=C/c2ccc(N(C)C)cc2)cc1	none (no result: G9a block)
Cc1cc(C)cc(OCCn2ccnc2)c1	none
C=CCn1c(-c2cnn(-c3ccccc3)c2N)n[nH]c1=S	JMJD2A Tudor 4µM, G9a block 7.9µM
Cc1ccc(C(=O)Nc2nnc(CC(=O)N/N=C/c3ccncc3)s2)cc1	JMJD2A Tudor inconclusive, BAZ2B block inconclusive, G9a block 35µM
CCNc1nc(NCC)nc(N(CC)C(N)=S)n1	PLK1 PBD inh inconclusive, G9a block 1.8µM
Cc1ccc(NC(=O)c2ccc(COc3ccc4c(c3)CCC4)cc2)c(C)c1	VDR inh inconclusive
CCOc1ccc(NC(=O)c2ccc(N)cc2)cc1	none
OC(Cc1cccnc1)(Cc1cccnc1)c1cc2ccccc2[nH]1	none
Cc1oc(-c2ccccc2F)nc1CSCC(=O)NC1CC1	VDR inh inconclusive, JMJD2A Tudor inconclusive, PLK1 PBD inh 27µM
C#CCOCCOCCOCCNc1nc(N2CCN(C(=O)[C@H](CCCCN)n3cc([C@@H](N)CO)nn3)CC2)nc(N2CCN(C(=O)[C@H](Cc3ccc(O)cc3)n3cc([C@@H](N)CC(C)C)nn3)CC2)n1	JMJD2A Tudor 56.2µM, BAZ2B block 31.6µM, G9a block inconclusive
CSCC[C@H](NC(=O)N1CCn2c1nc1ccccc12)C(=O)N[C@H](Cc1ccccc1)C(=O)O	VDR inh inconclusive, JMJD2A Tudor inconclusive, BAZ2B block inconclusive
COCCNC(=O)c1cccc(Nc2nc(-c3ccccc3)c3cc(Cl)ccc3n2)c1	none
CS(=O)(=O)N(CC(=O)NCc1ccc2c(c1)OCO2)Cc1ccccc1	VDR inh inconclusive, JMJD2A Tudor 18µM, HP1b chromo inh inconclusive, PLK1 PBD inh 8.4µM
Oc1c(C(c2ccc(Cl)cc2)N2CCCC2)cc(Cl)c2cccnc12 (stereo unspecified)	JMJD2A Tudor 28µM, BAZ2B block 32µM, PLK1 PBD inh inconclusive, G9a block 25µM
CCN1CCN(c2ccc(S(=O)(=O)N3CCCCC3)cc2NC(=O)COc2ccc(Cl)cc2)CC1	JMJD2A Tudor inconclusive, BAZ2B block inconclusive, G9a block 5µM
CCOC(=O)CNC(=O)N1CCCC(Cc2ccccc2)(C(=O)OCC)C1 (stereo unspecified)	none (no result: BAZ2B block, G9a block)
